Screening data: PubChem BioAssay, National Center for Advancing Translational Sciences (NCATS)
Tau ThT inhib: blocks human tau fibril formation measured by thioflavin T. P10636. recombinant tau K18 P301L, heparin-induced fibrillization, ThT fluorescence. Potency, µM (top dose mostly 57.4 µM), usual class: inhibitors. 270,000 compounds, 2.1% hits; also: nearly all actives have a fitted effect of over 55% in size
Target sequence (P10636 561-689 P618L limits assumed): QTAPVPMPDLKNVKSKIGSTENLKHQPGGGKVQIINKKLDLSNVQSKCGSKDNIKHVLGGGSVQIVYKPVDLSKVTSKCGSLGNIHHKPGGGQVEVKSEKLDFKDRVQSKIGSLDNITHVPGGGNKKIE
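In this qHTS, human K18 P301L tau is incubated with compound and heparin for 6 hr at 37 C, and Thioflavin T fluorescence then reports fibril load.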
TR SRC2 fluor cs: Texas Red fluorescence interference in TRb-SRC2 counter-screen; TRb/SRC2 Texas Red total fluorescence interference; Potency, µM (series often up to 106 µM); 280,000 compounds, 0.29% hits; AID 1479; active = well fitted curve in either direction with a large enough effect; inconclusive = small, poorly fitted or top-dose-only effect
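Flags fluorescent or light-absorbing compounds by total fluorescence, S + 2P, at 555 nm excitation and 632 nm emission. Mixture: 20 nM Texas Red SRC2 peptide, 0.6 uM human TRb LBD, 1 uM T3, 5% DMSO; compound exposure 5 h at ambient temperature.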
Tau fluor counter: counter-screen for tau fibril formation inhibitors. tau K18 P301L Alexa594 fluorescence, heparin fibrillization. Potency, µM (series often up to 57.7 µM). 280,000 compounds, 0.93% hits. AID 1463; also: nearly all actives have a fitted effect of over 55% in size
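Human tau K18 P301L (15 uM unlabeled, 0.24 uM Alexa 594-labeled) in 100 mM sodium acetate pH 7 with 20 uM heparin, 6 hr at 37 C. ThT 30 uM added, 1 hr ambient; Alexa 594 FP and total fluorescence read at 555/632 nm.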
Tau fibril FP: blocks human tau fibril formation measured by polarization. Potency, µM (doses to about 57.7 µM), hits mostly inhibitors. 280,000 compounds, 0.39% hits. K18 P301L tau heparin fibrillization, Alexa594 FP, 6 h; also: nearly all actives have a fitted effect of over 55% in size
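Steps: dispense K18 P301L tau (15 uM plus 0.24 uM Alexa 594 tracer, final) in pH 7 sodium acetate; add compound; add heparin (20 uM final); incubate 6 hr, 37 C; add ThT (30 uM final); after 1 hr ambient, read FP.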
TRb SRC2 PPI: TRbeta-SRC2 interaction inhibition | P10828 | TRbeta-SRC2 peptide binding, fluorescence polarization; receptor liganded with 1 µM T3 | Potency, µM (doses to about 106 µM), usual class: inhibitors | 280,000 compounds, 0.065% hits | AID 1469; also: nearly all actives have a fitted effect of over 50% in size
Target sequence (P10828 whole entry, looked up): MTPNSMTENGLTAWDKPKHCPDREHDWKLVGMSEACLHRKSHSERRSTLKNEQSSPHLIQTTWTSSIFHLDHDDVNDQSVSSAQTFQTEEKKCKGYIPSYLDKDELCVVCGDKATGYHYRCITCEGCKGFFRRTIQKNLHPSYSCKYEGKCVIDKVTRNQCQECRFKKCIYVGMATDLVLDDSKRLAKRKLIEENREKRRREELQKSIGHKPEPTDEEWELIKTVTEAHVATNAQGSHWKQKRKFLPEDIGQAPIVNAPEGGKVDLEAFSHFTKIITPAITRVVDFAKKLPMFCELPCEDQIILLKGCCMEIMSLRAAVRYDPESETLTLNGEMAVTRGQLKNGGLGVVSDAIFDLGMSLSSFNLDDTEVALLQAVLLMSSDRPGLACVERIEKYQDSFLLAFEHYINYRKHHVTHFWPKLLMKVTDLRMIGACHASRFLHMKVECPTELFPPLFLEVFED
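Fluorescence polarization of 20 nM Texas Red SRC2 peptide (20-aa NR interaction domain) bound to 0.6 uM human TRb ligand-binding domain, with 1 uM T3, after 5 hr at ambient temperature; inhibition seen as decreased polarization.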
Hits are given with their value; n = inactive; u = inconclusive; x = no result shown; [ ] = another dose, or the depositor's remark. An excerpt weighted towards active compounds, which were near 3% of everything screened. Unless noted, calls follow the shape of the dose curve; as a rule, active = well fitted curve in the direction sought with a large enough effect; inconclusive = small, poorly fitted or top-dose-only effect, or another doubt; inactive = no such curve, though single readings can be large; an effect the other way counts as inactive or inconclusive.

SMILES | Tau ThT inhib | TR SRC2 fluor cs | Tau fluor counter | Tau fibril FP | TRb SRC2 PPI
O=C(NCCCN1CCN(c2cccc(Cl)c2)CC1)c1sc2ncccc2c1-n1cccc1 | u | n | n | n | n
O=C(NCc1ccc(F)cc1)c1ccc2c(c1)N(Cc1c(F)cccc1Cl)C(=O)CS2 | n | n | n | n | n
COc1cc(OC)cc(C(=O)NC(=S)NNC(=O)Cc2cccs2)c1 | n | 0.32µM[quencher] | n | n | u
COc1ccc(NC(=O)CSc2nc3c(c(=O)[nH]2)CN(Cc2ccccc2)CC3)cc1Cl | n | n | n | n | n
Cc1ccc(CN2C(=O)C(=O)c3cc(Br)cc(C)c32)cc1 | 28.2µM | n | u | u | n
CCCn1c(/C=C/c2ccco2)nc2ccccc21 | n | 3.5µM[quencher] | n | n | n
Cc1ccc(NS(=O)(=O)c2ccc3[nH]c4c(c3c2)CCCCCC4)cc1C | n | n | 12.6µM[quencher] | n | n
NC(Cc1ccccc1)C(O)c1ccco1 (configuration not stated) | x | n | x | x | n
c1cc2ccc3ccc4ccc5cccc6c(c1)c2c3c4c56 | x | n | x | x | n
CC(CCC#N)[N+](=O)[O-] (configuration not stated) | n | n | n | n | n
COc1cccc(N(C)C(=S)Oc2ccc3c(c2)CCCC3)n1 | x | n | x | x | n
Cc1cccc(-c2nnc(SCCC(=O)O)o2)c1 | u | u | u | n | n
Cc1ccc(-n2c(SCC(=O)Nc3ccc4c(c3)OCO4)nc3c([nH]c4ccccc43)c2=O)cc1 | n | n | u | n | n
Oc1ccc(-c2nc3ccccc3s2)c(O)c1 | n | n | u | n | n
CCCC/C=C\CCCCCCCCCC=O | x | n | x | x | n
O=C(Nc1cccc(F)c1)c1ccccc1-c1ccccc1 | n | n | n | n | n
CCOC(=O)c1ccc(NS(=O)(=O)c2cc(Br)cc3c2N(C(C)=O)C(C)C3)cc1 (configuration not stated) | n | n | n | n | n
Brc1ccc(CSc2nnc(Cc3c[nH]c4ccccc34)o2)cc1 | u | n | 14.1µM[quencher] | n | n
COc1ccc(-c2nsc(SCC(=O)Nc3ccc4c(c3)OCO4)n2)cc1 | n | n | n | n | n
Clc1ccc(-c2nc3ccccn3c2Nc2ccc3c(c2)OCCO3)s1 | u | n | 6.3µM[quencher] | n | n
COc1ccc(NC2C=CS(=O)(=O)C2)cc1 (configuration not stated) | n | n | n | n | n
CCN(CC)S(=O)(=O)c1ccc(C(=O)NCCSc2c(-c3ccc(F)cc3)[nH]c3ccccc23)cc1 | n | n | 4.5µM[quencher] | n | n
O=C(Nc1ccccc1)/C(=C/c1ccccc1)c1ccccc1 | n | n | u | 20µM | n
CCN(CC)c1ccc(N)cc1S(=O)(=O)Nc1ccccc1OC | 25µM | n | n | u | n
COc1ccc(NC(=O)c2cc3c(Cl)nc4ccccc4c3s2)cc1OC | u | n | 4.5µM[quencher] | n | n
SMILES | Tau ThT inhib | TR SRC2 fluor cs | Tau fluor counter | Tau fibril FP | TRb SRC2 PPI
O=C(Nc1cccc([N+](=O)[O-])c1)Nc1cccc([N+](=O)[O-])c1 | u | n | u | n | n
COc1ccc(/C=C(\C#N)c2nc3ccc(C)cc3[nH]2)cc1Oc1ccc(C(F)(F)F)cc1[N+](=O)[O-] | u | n | n | n | n
Cc1cc(O)c(C(C)C)cc1N=Cc1cc([N+](=O)[O-])ccc1O | 3.5µM | n | u | 7.1µM | n
COc1cc(/C=C(/C#N)c2nc(-c3cc4ccccc4oc3=O)cs2)ccc1O | 4.47µM | n | u | n | n
Cn1c(/C=C(\C#N)C(N)=S)ccc1-c1ccc(Br)cc1 | 1µM | n | n | n | n
CCOP(=O)(OCC)C(NC(=O)c1cc([N+](=O)[O-])cc([N+](=O)[O-])c1)C(F)(F)F (configuration not stated) | 25.1µM | n | u | u | n
Cc1cc(C)cc(N2C(=O)N(Cc3cccc(F)c3)c3ccccc3S2(=O)=O)c1 | n | n | n | u | n
N=C1S/C(=C\c2ccc(-c3ccccc3C(=O)O)o2)C(=O)N1c1ccc2c(c1)OCO2 | 3.5µM | n | n | n | n
CCCCOCCOCCOC(=O)CCCCC(=O)OCCOCCOCCCC | x | n | x | x | n
CN(C)S(=O)(=O)c1ccc2c(c1)nnn2CCNC(=O)Nc1ccc(Br)cc1 | n | n | n | n | n
C=Cc1ccc([C@H]2N[C@@H](C(=O)O)CC[C@@H]2C)cc1 | n[11.5 µM] | n[11.2 µM] | n[11.6 µM] | n[11.6 µM] | n[11.2 µM]
COc1ccc(NC(=O)Nc2ccc(N(C)C)cc2)cc1 | 12.6µM | n | u | n | n
Cc1ccc2nc(-c3ccc(O)cc3)c(Nc3ccc4c(c3)OCCO4)n2c1 | u | n | 25µM[quencher] | n | n
CN1CCS/C1=C/C=C1/SC(=S)N(Cc2ccccc2)C1=O | n | n | n | n | n
Cc1n[nH]c(C)c1Sc1ccccc1N=Cc1cc([N+](=O)[O-])ccc1O | n | n | n | n | n
C/C(=C\C(=S)Nc1ccccc1)Nc1ccc2ccccc2c1 | 13µM | n | u | u | n
FC(F)(F)c1nc2ccccc2nc1N/N=C\c1ccccc1 | 14.1µM | n | u | n | n
COc1ccc(CCNc2nc(-c3sc(N)nc3C)cs2)cc1OC | 14µM | n | u | u | n
Cc1ccc(N2NC(=O)/C(=C/c3ccc(-c4ccc(Cl)c(C(=O)O)c4)o3)C2=O)cc1 | u | n | u | n | n
CC(C)C(C(=O)O)N1C(=O)/C(=C/C=C/c2ccco2)SC1=S (configuration not stated) | 12.6µM | u | u | 25.1µM | n
CC(=O)n1c2ccccc2c2nc(NC(C)C)sc21 | 22.4µM | n | n | u | n
COc1cccc(N=Nc2c(N)[nH][nH]c2=O)c1 | u | n | n | n | n
O=c1cc(-c2cc(O)c(O)c(O)c2)oc2cc(O)cc(O)c12 | 7.9µM | n | 16µM[quencher] | n | n
Cc1ccc(C)n1-c1ccc(N2CCOCC2)nc1 | 12.6µM | n | n | n | n
COc1ccc(Nc2nc(-c3sc(N)nc3C)cs2)cc1 | 8.9µM | n | u | u | n
SMILES | Tau ThT inhib | TR SRC2 fluor cs | Tau fluor counter | Tau fibril FP | TRb SRC2 PPI
CN(C)c1ccc(NC(=O)c2ccc3nsnc3c2)cc1 | 7.94µM | n | n | n | n
COc1ccc(OCC(=O)N/N=C/c2ccc(N(C)C)cc2)cc1 | 2.51µM | n | u | u | n
O=C(Nc1ccc(F)cc1)Nc1cc(OCC(F)(F)F)cc(OCC(F)(F)F)c1 | n | n | u | 8.9µM | n
CS(=O)(=O)N(CC(=O)NCC1CCCO1)c1cc(Cl)cc(Cl)c1 (configuration not stated) | n | n | n | n | n
O=C(/C=C/c1ccc(F)cc1)c1ccc(N2CCOCC2)cc1 | u | n | n | n | n
COc1ccc(-n2c(C)cc(/C=C/c3nc(O)c([N+](=O)[O-])c(=O)[nH]3)c2C)cc1 | 15.8µM | n | n | n | n
O=C(O)CCn1c(SCc2cccc3ccccc23)nc2ccccc21 | n | n | n | n | n
